What was measured:
[1] = biological target: T1, GST-Nv-NF-kB (Ser allele) (Nematostella vectensis, UniProt A7UNT2 2-411); test: protein-binding microarray (PBM); PBM: ~300 nM protein, 6 mM HEPES pH 7.8, 80 mM KCl, 0.5 mM EDTA, 0.5 mM EGTA, 6% glycerol, 35 ng/ul poly-dIdC, 1% milk, 1 h, room temperature; Ap Aiptasia and Nv Nematostella (sea anemones) / Co Capsaspora / Aq Amphimedon (sponge) / Dm Drosophila / Hu human; RHD is the Rel homology domain; high values mean tight binding; details: dsDNA, one strand shown
T1 sequence: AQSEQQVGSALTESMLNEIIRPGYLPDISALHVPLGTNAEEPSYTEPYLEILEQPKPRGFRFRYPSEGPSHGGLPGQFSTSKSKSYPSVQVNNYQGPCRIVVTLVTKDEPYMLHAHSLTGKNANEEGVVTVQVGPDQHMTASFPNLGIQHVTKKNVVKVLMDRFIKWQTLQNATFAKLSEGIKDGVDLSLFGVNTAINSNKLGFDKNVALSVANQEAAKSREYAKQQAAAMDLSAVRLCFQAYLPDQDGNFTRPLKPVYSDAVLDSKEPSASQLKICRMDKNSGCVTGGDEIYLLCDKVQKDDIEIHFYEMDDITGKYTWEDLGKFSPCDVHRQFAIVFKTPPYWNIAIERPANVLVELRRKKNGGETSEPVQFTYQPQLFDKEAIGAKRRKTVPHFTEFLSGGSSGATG

GST-Hu-p50 = GST-Hu-p50 (Homo sapiens, UniProt P19838 7-356); test: as above; details: dsDNA, one strand shown
Sequence of GST-Hu-p50 (P19838 7-356): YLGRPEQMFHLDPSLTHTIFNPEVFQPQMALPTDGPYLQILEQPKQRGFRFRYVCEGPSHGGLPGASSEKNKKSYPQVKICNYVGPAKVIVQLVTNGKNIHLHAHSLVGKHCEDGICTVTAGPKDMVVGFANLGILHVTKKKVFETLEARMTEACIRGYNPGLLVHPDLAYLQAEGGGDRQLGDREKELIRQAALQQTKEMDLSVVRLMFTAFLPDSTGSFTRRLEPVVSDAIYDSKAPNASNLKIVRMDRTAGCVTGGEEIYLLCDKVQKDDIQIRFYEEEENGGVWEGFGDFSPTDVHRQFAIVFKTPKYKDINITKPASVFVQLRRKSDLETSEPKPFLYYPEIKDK

Sequence | binding signal [1] | binding signal (GST-Hu-p50)
CCGATTAACATCACGTGTTTCCCTGATGTTAATCGGGTCTTGATTCGCTTGACGCTGCTG | 3.33 z-score | 1.11 z-score
CCGATTAACATCACAAAATTTCCTGATGTTAATCGGGTCTTGATTCGCTTGACGCTGCTG | 1.16 z-score | 1.41 z-score
CCGATTAACATCAGGAAAATACCTGATGTTAATCGGGTCTTGATTCGCTTGACGCTGCTG | 3.24 z-score | 3.12 z-score
CCGATTAACATCAGAGAAACCCCTGATGTTAATCGGGTCTTGATTCGCTTGACGCTGCTG | 4.24 z-score | 5.09 z-score
CCGATTAACATCAGGGTATTACCTGATGTTAATCGGGTCTTGATTCGCTTGACGCTGCTG | 4.88 z-score | 3.33 z-score
CCGATTAACATCAGGGGGATCACTGATGTTAATCGGGTCTTGATTCGCTTGACGCTGCTG | 5.27 z-score | 5.04 z-score
CCGATTAACATCAGGGGAGAATATGATGTTAATCGGGTCTTGATTCGCTTGACGCTGCTG | 6.21 z-score | 4.46 z-score
CCGATTAACATCAAGTTTACCCCTGATGTTAATCGGGTCTTGATTCGCTTGACGCTGCTG | 3.57 z-score | 3.2 z-score
CCGATTAACATCAGGAATGTCCCTGATGTTAATCGGGTCTTGATTCGCTTGACGCTGCTG | 3.65 z-score | 3.77 z-score
CCGATTAACATCAGGGGACAACCTGATGTTAATCGGGTCTTGATTCGCTTGACGCTGCTG | 4.41 z-score | 4.2 z-score
CCGATTAACATCAAATCGGGAAATGATGTTAATCGGGTCTTGATTCGCTTGACGCTGCTG | 2.88 z-score | 1.88 z-score
CCGATTAACATCAGGGGGTGTTATGATGTTAATCGGGTCTTGATTCGCTTGACGCTGCTG | 4.85 z-score | 5.17 z-score
CCGATTAACATCACCCTTGCAGGTGATGTTAATCGGGTCTTGATTCGCTTGACGCTGCTG | 1.12 z-score | 2.18 z-score
CCGATTAACATCAATTTACCCACTGATGTTAATCGGGTCTTGATTCGCTTGACGCTGCTG | 2.27 z-score | 2.06 z-score
CCGATTAACATCAGTTCCCCCCATGATGTTAATCGGGTCTTGATTCGCTTGACGCTGCTG | 5.19 z-score | 4.95 z-score
CCGATTAACATCAGGGGAGCACCTGATGTTAATCGGGTCTTGATTCGCTTGACGCTGCTG | 3.94 z-score | 4.33 z-score
CCGATTAACATCAGAATAACCCCTGATGTTAATCGGGTCTTGATTCGCTTGACGCTGCTG | 3.11 z-score | 4.22 z-score
CCGATTAACATCAAAATTTCACCTGATGTTAATCGGGTCTTGATTCGCTTGACGCTGCTG | 3.88 z-score | 3.28 z-score
CCGATTAACATCAGGCCCCCCCCTGATGTTAATCGGGTCTTGATTCGCTTGACGCTGCTG | 3.9 z-score | 4.51 z-score
CCGATTAACATCAAACAGGGAAATGATGTTAATCGGGTCTTGATTCGCTTGACGCTGCTG | 3.74 z-score | 2.36 z-score
CCGATTAACATCAGGCCATCCCCTGATGTTAATCGGGTCTTGATTCGCTTGACGCTGCTG | 3.8 z-score | 3.33 z-score
CCGATTAACATCAGGAATTCCCATGATGTTAATCGGGTCTTGATTCGCTTGACGCTGCTG | 5.66 z-score | 4.39 z-score
CCGATTAACATCAGGCGATTCCCTGATGTTAATCGGGTCTTGATTCGCTTGACGCTGCTG | 2.44 z-score | 1.92 z-score
CCGATTAACATCAGGGGATAAAATGATGTTAATCGGGTCTTGATTCGCTTGACGCTGCTG | 6.05 z-score | 3.95 z-score

Sequence | binding signal [1] | binding signal (GST-Hu-p50)
CCGATTAACATCAGGATAATCCCTGATGTTAATCGGGTCTTGATTCGCTTGACGCTGCTG | 1.62 z-score | 2.15 z-score
CCGATTAACATCACCCACTTCCCTGATGTTAATCGGGTCTTGATTCGCTTGACGCTGCTG | 2.13 z-score | 1.86 z-score
CCGATTAACATCAGGGGATCCACTGATGTTAATCGGGTCTTGATTCGCTTGACGCTGCTG | 5.91 z-score | 4.97 z-score
CCGATTAACATCAGGACACCCCCTGATGTTAATCGGGTCTTGATTCGCTTGACGCTGCTG | 3.79 z-score | 5.24 z-score
CCGATTAACATCAGGGGGTAAAATGATGTTAATCGGGTCTTGATTCGCTTGACGCTGCTG | 6.35 z-score | 4.51 z-score
CCGATTAACATCACGGGGTTCCCTGATGTTAATCGGGTCTTGATTCGCTTGACGCTGCTG | 1.48 z-score | 2.59 z-score
CCGATTAACATCAAATTCCCAGTTGATGTTAATCGGGTCTTGATTCGCTTGACGCTGCTG | 3.92 z-score | 2.85 z-score
CCGATTAACATCAGGGGAGTTAATGATGTTAATCGGGTCTTGATTCGCTTGACGCTGCTG | 4.74 z-score | 3.74 z-score
CCGATTAACATCAGAACTTTCCCTGATGTTAATCGGGTCTTGATTCGCTTGACGCTGCTG | 5.58 z-score | 4.94 z-score
CCGATTAACATCAAATTGCCCCCTGATGTTAATCGGGTCTTGATTCGCTTGACGCTGCTG | 4.54 z-score | 4.59 z-score
CCGATTAACATCAGGGGAGAACCTGATGTTAATCGGGTCTTGATTCGCTTGACGCTGCTG | 5.63 z-score | 4.26 z-score
CCGATTAACATCATGGGGACGACTGATGTTAATCGGGTCTTGATTCGCTTGACGCTGCTG | 2.44 z-score | 2.41 z-score
CCGATTAACATCAGGGGGGGACCTGATGTTAATCGGGTCTTGATTCGCTTGACGCTGCTG | 3.87 z-score | 3.99 z-score
CCGATTAACATCACCTCTTTCCCTGATGTTAATCGGGTCTTGATTCGCTTGACGCTGCTG | 3.91 z-score | 2.44 z-score
CCGATTAACATCAGGGGGTTAGATGATGTTAATCGGGTCTTGATTCGCTTGACGCTGCTG | 3.46 z-score | 3.95 z-score
CCGATTAACATCAGGGGTGGGAATGATGTTAATCGGGTCTTGATTCGCTTGACGCTGCTG | 1.67 z-score | 1.53 z-score
CCGATTAACATCAAAAACTACCCTGATGTTAATCGGGTCTTGATTCGCTTGACGCTGCTG | 4.59 z-score | 3.73 z-score
CCGATTAACATCACATTCTCCCCTGATGTTAATCGGGTCTTGATTCGCTTGACGCTGCTG | 5.45 z-score | 3.4 z-score
CCGATTAACATCAGGGAAGCACCTGATGTTAATCGGGTCTTGATTCGCTTGACGCTGCTG | 3.97 z-score | 5.24 z-score
CCGATTAACATCAGAAAAAACCCTGATGTTAATCGGGTCTTGATTCGCTTGACGCTGCTG | 5.08 z-score | 4.96 z-score
CCGATTAACATCAAACAAACCCCTGATGTTAATCGGGTCTTGATTCGCTTGACGCTGCTG | 2.48 z-score | 3.95 z-score
CCGATTAACATCACGGGAACCCCTGATGTTAATCGGGTCTTGATTCGCTTGACGCTGCTG | 2.26 z-score | 3.43 z-score
CCGATTAACATCACTCCCTAAAATGATGTTAATCGGGTCTTGATTCGCTTGACGCTGCTG | 1.75 z-score | 2.32 z-score
